CBFb RUNX1 block – inhibitors of human CBF-beta and RUNX1 interaction; Q01196+Q13951; AlphaScreen CBFb-His/RUNX1-biotin binding, biochemical; Potency, µM (top dose mostly 59.8 µM), for the others: at the top dose activity, negative = inhibition, usual class: inhibitors; 230,000 tested, under 10 active; active = well fitted curve in the direction sought with a large enough effect; inconclusive = small, poorly fitted or top-dose-only effect, or another doubt; inactive = no such curve, though single readings can be large; an effect the other way counts as inactive or inconclusive; note: % of control where 0% means no effect
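CBFb-His/RUNX1-biotin, 30 nM each, preincubated 20 min RT; compound 15 min RT; Ni + streptavidin beads 50 ng each, 90 min RT; AlphaScreen read.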
ALDH1A1 block – ALDH1A1 (human) enzyme inhibition; Purified ALDH1A1, NADH fluorescence, propionaldehyde substrate; P00352; actives 7.3% (n = 220,000); AID 1030; Potency, µM (highest dose often 75.3 µM), without a hit: top-dose activity, negative = inhibition, actives largely listed as inhibitors;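 note: potency is the fitted concentration of half-maximal effect; plate controls were no enzyme wells and a reference inhibitor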
Target sequence (P00352 whole entry, looked up): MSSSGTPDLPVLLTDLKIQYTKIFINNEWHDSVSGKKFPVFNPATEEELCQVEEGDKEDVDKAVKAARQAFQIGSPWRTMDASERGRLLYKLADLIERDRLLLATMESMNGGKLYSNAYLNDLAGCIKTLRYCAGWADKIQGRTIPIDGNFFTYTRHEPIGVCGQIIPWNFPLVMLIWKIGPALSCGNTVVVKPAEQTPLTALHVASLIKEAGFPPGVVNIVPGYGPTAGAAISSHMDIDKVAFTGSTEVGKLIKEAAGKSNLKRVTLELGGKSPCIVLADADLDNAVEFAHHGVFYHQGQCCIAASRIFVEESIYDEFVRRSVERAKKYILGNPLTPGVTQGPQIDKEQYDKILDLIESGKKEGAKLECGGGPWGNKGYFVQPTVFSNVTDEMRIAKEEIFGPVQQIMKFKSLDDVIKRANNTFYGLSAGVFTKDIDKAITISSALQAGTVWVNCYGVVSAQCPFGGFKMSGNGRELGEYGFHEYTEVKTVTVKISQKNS
JMJD2E inh – inhibitors of human JMJD2E histone demethylase. B2RXH2. JMJD2E catalytic domain, FDH-coupled NADH fluorescence (FDH is formaldehyde dehydrogenase). actives 1.6% (n = 230,000). Potency, µM (highest dose often 57.1 µM), inactives show at the highest dose activity change, negative = inhibition, most hits filed as inhibitors;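 note: potency is the fitted concentration of half-maximal effect; 0% = wells with enzyme and -100% = buffer wells without enzyme; nearly all actives have a fitted effect of over 50% in size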
HTT ATP protect – protects HTT-Q103 PC12 cells, measured by ATP | actives 0.14% (n = 230,000) | PC12 HTT-Q103 induced, cytoprotection, ATP luminescence, 40 h | Potency, µM (doses to about 56.4 µM), for inactives: cytoprotection (ATP increase), most hits filed as activators; active = well fitted curve in the direction sought with a large enough effect; inconclusive = small, poorly fitted or top-dose-only effect, or another doubt; inactive = no such curve, though single readings can be large; an effect the other way counts as inactive or inconclusive; note: potency is the fitted concentration of half-maximal effect; % of control where 0% means no effect; nearly all actives have a fitted effect of over 45% in size
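Readout: ATPlite luminescence (ATP level). Model: stable PC12, inducible Htt exon1 Q103-GFP. Inducer: tebufenozide, 100 nM final. Compounds: dose series. No G418 in medium.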
HTT aggregate – reduces HttQ103-GFP aggregates in PC12 cells; PC12 HttQ103-GFP aggregates, Acumen cytometry, 40 h; Potency, µM (highest dose often 46.1 µM), without a hit: at the top dose activity change, negative = inhibition, actives largely listed as inhibitors; actives 1.1% (n = 220,000); AID 1688; active = well fitted curve in the direction sought with a large enough effect; inconclusive = small, poorly fitted or top-dose-only effect, or another doubt; inactive = no such curve, though single readings can be large; an effect the other way counts as inactive or inconclusive; note: potency is the fitted concentration of half-maximal effect; % is set by controls: 0 for no effect and ±100 for the full control effect; nearly all actives have a fitted effect of over 60% in size
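Ecdysone-promoter PC12 model expressing HTT exon 1 Q103 fused to GFP, induced by tebufenozide at 100 nM final. Compounds titrated; aggregates sized 1–25 µm scored on a 488 nm laser cytometer.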
HPGD inh – inhibitors of human 15-hydroxyprostaglandin dehydrogenase (HPGD); purified HPGD, NADH fluorescence kinetic, PGE2 substrate; Potency, µM, for the others: at the top dose activity change, negative = inhibition, hits mostly inhibitors; actives 4.3% (n = 150,000); AID 894; note: potency is the fitted concentration of half-maximal effect; % is set by controls: 0 for no effect and ±100 for the full control effect
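NADH formation kinetics: reaction with 30 uM PGE2 and 1 mM NAD+ (final), 20 nM enzyme, Tris-HCl pH 8 with Tween 20, after 15 min compound preincubation at room temperature. Fluorescence change, last versus first of five reads.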
* hit, by the source's call; ? = inconclusive; / = no result given; ! = not confirmed by another sample; [ ] = remark or other dose. The list is not random: actives were taken first. Their share in the collection is about 9.8%. Unless noted, calls come from the whole dose curve; as a rule, active = well fitted inhibition curve with a large enough effect (not every such curve was filed as active); inconclusive = small, poorly fitted or top-dose-only effect, or another doubt; inactive = no such curve, though single readings can be large or run the other way.

SMILES	CBFb RUNX1 block	ALDH1A1 block	JMJD2E inh	HTT ATP protect	HTT aggregate	HPGD inh
FC(F)(F)COCC(F)(F)F	/	/	/	11%	14%	/
CCc1ccc(NC(=O)CC2NCCNC2=O)cc1 (configuration not stated)	5%	7%	-4%	-17%	2%	-12%
Cc1nn(-c2ccc([N+](=O)[O-])cc2)c2c1C(c1cccc(Br)c1)N1C(=N2)C(=O)Nc2ccccc21 (configuration not stated)	-5%	5%	4%	1%[10 µM]	-4%	-20%
O=C(c1cccc(Br)c1)N1CCN(C(=O)N2CCCCC2)CC1	17%	?	5%	1%[0.074 µM]	-15%	-1%
Fc1ccc(-c2csc3[n+]2CCS3)cc1	11%	-7%	4%	?	-8%	2%
O=C1c2cccc(O)c2C(=O)c2c(O)cccc21	-28%	?	-7%	-20%	?	35µM*!
COc1ccc(NC(=O)C(=O)N2N=C3CCCCC3C2(O)C(F)(F)F)cc1 (configuration not stated)	1%	2.8µM*	9%	14%[10 µM]	5%[9.22 µM]	/
CNS(=O)(=O)c1cccc(C(=O)OCc2cc(C(C)=O)ccc2OC)c1	-8%	?	-6%	-48%	9%	/
O=C(CCc1ccccc1)NNC(=O)Cc1ccc(Cl)cc1	2%	-3%	-6%	-11%	-31%	/
CCCCn1nnc(NC(=S)NC(=O)c2cccs2)n1	-5%	20µM*	-5%	7%[10 µM]	11%	/
CC1(C)CC(=O)C(C=NCc2ccc3c(c2)OCO3)=C(O)C1	2%	-7%	13%	22%[1.9 µM]	4%	-20%
CCOc1ccc(S(=O)(=O)N2CCCCC2)c2ccccc12	16%	32µM*	-5%	-17%	-23%	-29%
CCOC(=O)CC(=O)CSc1nc2nc(C)cc(C)n2n1	-13%	13µM*	3%	-12%[0.074 µM]	2%	16µM*
CCn1c(=S)[nH]c2c(c1=O)C(C)(C)Cc1ccccc1-2	-7%	4%	-5%	?	14%[9.22 µM]	/
Cn1c(=O)n(C)c2cc(S(=O)(=O)Nc3cc(Cl)ccc3O)ccc21	-3%	?	1%	15%[10 µM]	5%[9.22 µM]	/
O=S(=O)(c1ccccc1)c1nc(-c2ccco2)oc1NCCCN1CCOCC1	5%	8.9µM*	1%	12%[10 µM]	-1%	-24%
CCOC(=O)c1cc(CC)sc1/N=C/C1=C(O)CCCC1=O	5%	-9%	-14%	/	7%	-14%
Oc1ccc(N=Cc2ccc(O)c(O)c2)cc1	6%	13µM*	0.63µM*	-33%[10 µM]	8%[9.22 µM]	28µM*
CC(=O)c1cc2c(cc1N(C(=O)Cn1nnc3ccccc31)C(C(=O)NCCC(C)C)c1cccnc1)OCO2 (configuration not stated)	7%	-2%	-17%	-9%[10 µM]	-2%[9.22 µM]	/
CCOC(=O)OC(C)OC(=O)C1N2C(=O)C(NC(=O)C(N)c3ccccc3)C2SC1(C)C (configuration not stated)	/	-7%	?	/	/	?
COc1ccc(C(CC(=O)NCc2ccccc2)Sc2n[nH]c(-c3ccc(Cl)cc3)n2)cc1 (configuration not stated)	10%	6%	5%	-32%[10 µM]	-22%	-13%
N#Cc1cccc(NC(=O)N2CCCC3(CCN(C(=O)c4ccco4)CC3)C2)c1	/	22µM*	/	-15%	/	-23%
CC(C)CN(CCC(=O)O)CC(C)C	2%	17%	-5%	-5%	7%	-10%
Cc1sc2nc(CSc3nc4ccccc4s3)[nH]c(=O)c2c1C	-11%	7.9µM*	9%	7%	15%	/
